Assay outcomes as filed in PubChem BioAssay.
POLI inh = DNA polymerase iota (human) inhibition. Pol iota fluorescent replication assay, 10 min. Potency, µM (series often up to 115 µM), hits mostly inhibitors. actives 1% (n = 390,000)
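Pol iota at 10 nM preincubated 15 min with compounds at room temperature; reaction started with fluorescent substrate, 50 nM final. Fluorescence read kinetically at 0 and 10 min; buffer-only wells as negative control.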
POLH inh = inhibitors of human DNA polymerase eta | recombinant Pol eta, fluorescent DNA replication assay | AID 588591 | Potency, µM (doses to about 114 µM), hits mostly inhibitors | Q9Y253 | actives 1.2% (n = 390,000)
Target sequence (Q9Y253 whole entry, looked up): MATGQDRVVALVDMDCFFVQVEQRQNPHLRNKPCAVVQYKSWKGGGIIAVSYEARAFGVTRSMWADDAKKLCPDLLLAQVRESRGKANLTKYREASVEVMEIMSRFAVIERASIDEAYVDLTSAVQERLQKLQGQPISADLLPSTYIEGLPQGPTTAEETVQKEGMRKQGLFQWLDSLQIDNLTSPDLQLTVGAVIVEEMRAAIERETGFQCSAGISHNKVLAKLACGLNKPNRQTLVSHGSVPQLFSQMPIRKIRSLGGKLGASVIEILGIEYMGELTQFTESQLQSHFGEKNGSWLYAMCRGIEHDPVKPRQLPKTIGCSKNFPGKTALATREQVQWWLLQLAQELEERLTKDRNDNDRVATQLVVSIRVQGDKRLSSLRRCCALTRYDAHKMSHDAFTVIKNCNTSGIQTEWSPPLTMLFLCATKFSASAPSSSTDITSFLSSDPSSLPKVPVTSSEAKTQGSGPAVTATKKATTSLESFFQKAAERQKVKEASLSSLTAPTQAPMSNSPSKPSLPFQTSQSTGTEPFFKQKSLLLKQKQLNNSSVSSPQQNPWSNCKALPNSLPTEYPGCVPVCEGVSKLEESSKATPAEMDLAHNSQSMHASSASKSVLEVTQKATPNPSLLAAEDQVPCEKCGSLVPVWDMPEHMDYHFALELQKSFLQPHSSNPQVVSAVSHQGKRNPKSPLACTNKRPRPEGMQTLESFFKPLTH
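Fluorescent replication assay: 50 nM final substrate added after a 15 min room-temperature compound preincubation with 10 nM enzyme. Signal taken at 0 min and again at 10 min.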
Pol beta inh = inhibitors of human DNA polymerase beta | Potency, µM (doses to about 114 µM), usual class: inhibitors | AID 485314 | actives 1.3% (n = 340,000) | Pol beta primer extension/strand displacement, fluorescence kinetic | P06746
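Reaction started by 50 nM substrate onto compound-treated Pol beta (10 nM, 15 min preincubation, room temperature); plates read at 0 min and 10 min. Normalized concentration-effect data fitted by four-parameter Hill equation.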
Pol kappa inh = inhibitors of human DNA polymerase kappa. Q9UBT6. purified Pol kappa, fluorescent DNA synthesis assay, 10 min. Potency, µM (series often up to 107 µM), hits mostly inhibitors. actives 0.53% (n = 400,000)
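10 nM Pol kappa preincubated 15 min at room temperature with compounds, then reaction started with substrate at 50 nM final. Fluorescence read kinetically at 0 and 10 min; buffer-only wells served as negative control.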
PGK inhibitor = T. brucei PGK inhibition; actives 0.043% (n = 380,000); P07378; Potency, µM (doses to about 57.5 µM), hits mostly inhibitors; PGK/GAPDH coupled, Kinase-Glo luminescence, 60 min; AID 602233; also: nearly all actives have a fitted effect of over 60% in size
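Recombinant glycosomal PGK reaction used 1,3-bisphosphoglycerate generated in-well by GAPDH (100nM final) in 100mM TEA pH 7.6, 5mM MgCl2, 0.01% Tween-20. After 60 minutes at room temperature, ATP was read by Kinase-Glo Plus luminescence end-point.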
FEN1 inhibitor = human FEN1 inhibition; Recombinant FEN1 flap cleavage, fluorescence, 15 min; P39748; Potency, µM (series often up to 114 µM), most hits filed as inhibitors; actives 0.35% (n = 390,000); also: nearly all actives have a fitted effect of over 65% in size
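Reaction started by adding substrate (50 nM final) to 10 nM enzyme after 15 min room-temperature compound preincubation. Reads at 0 and 15 min, with data normalized and fitted to a four-parameter Hill equation.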
Each line names hits and unclear results; the compound was inactive in the other large screens; ! = not confirmed by another sample. Sampled rows, rich in hits. Any-hit rate of the full collection: about 2.4%. Calls follow the shape of the dose curve; as a rule, active = well fitted curve in the direction sought with a large enough effect; inconclusive = small, poorly fitted or top-dose-only effect, or another doubt; inactive = no such curve, though single readings can be large; an effect the other way counts as inactive or inconclusive.

CC(Oc1ccccc1)C(=O)N=Nc1c(O)[nH]c2ccc([N+](=O)[O-])cc12 (stereo unspecified)	POLI inh 79µM, POLH inh 35µM
CCCN1Cc2cccc(C(=O)Nc3cc(OC)cc(OC)c3)c2C1=O	none
O=C(O[C@@H]1OC2COC(=O)c3cc(O)c(O)c(O)c3-c3c(cc(O)c(O)c3O)C(=O)O[C@@H]([C@H]1O)[C@@H]2O)c1cc(O)c(O)c(O)c1	POLI inh inconclusive, Pol beta inh 0.16µM, FEN1 inhibitor 0.71µM
O=[N+]([O-])c1ccccc1N=Nc1c(O)[nH]c2ccc(F)cc12	none (no result: Pol beta inh)
O=C1C=CC(O)(c2cc(=O)c3c(O)cc(O)cc3o2)C=C1	POLI inh 6.31µM, POLH inh inconclusive
COc1ccc(C=C2C(=O)c3ccccc3C2=O)cc1O	POLI inh 18µM, PGK inhibitor inconclusive, FEN1 inhibitor inconclusive
Cc1ccccc1NC(=O)COc1ccccc1C(=O)Nc1ccccc1	none (no result: POLH inh, Pol beta inh, PGK inhibitor)
O=C(CNC(=O)/C=C/c1ccco1)N=Nc1c(O)[nH]c2ccccc12	Pol beta inh 8.9µM, PGK inhibitor inconclusive
COc1cccc2c(N/N=C/c3ccccc3)cc(C)nc12	none
O=C(Nc1ccc(S(=O)(=O)Nc2ncccn2)cc1)c1nn(Cc2ccccc2)c(=O)c2ccccc12	POLI inh inconclusive, POLH inh 79µM, Pol beta inh inconclusive
O=C(/C=C/c1ccco1)NCc1ccc(F)cc1	none
Cn1cc(/C=C/c2ccnc3ccccc23)c2ccccc21	FEN1 inhibitor inconclusive (no result: POLH inh, Pol beta inh, PGK inhibitor)
O=C(O)c1ccc(NC(=O)c2ccccc2NC(=O)c2cccc(F)c2)cc1	none
O=C(/C=C/c1ccco1)NCc1ccco1	POLI inh inconclusive, POLH inh inconclusive, Pol beta inh 10µM
Cc1ccc2c(c1)CCCN2C(=O)c1cnn2c1NC(=C1CC1)C=C2C(F)F	none (no result: POLH inh, Pol beta inh, PGK inhibitor)
Cc1cccc(N(CC(=O)N(C)Cc2ccccc2)S(=O)(=O)c2ccccc2)c1C	none
N=C(N)c1ccc(/C=C/c2ccc(C(=N)N)cc2O)cc1	POLI inh 35µM, Pol beta inh 8.9µM, Pol kappa inh inconclusive, FEN1 inhibitor inconclusive
CCC[C@@H]1CCCO[C@@](C(=O)NCc2cc(C)n(C)n2)(C(F)(F)F)C1	POLI inh 89µM!, Pol kappa inh inconclusive (no result: Pol beta inh)
O=C(Nc1ccc(Oc2ccccc2)cc1)C1CCCO1 (stereo unspecified)	Pol beta inh 79µM (no result: PGK inhibitor)
COc1cc(/C=C2/SC(=Nc3ccc(O)cc3)NC2=O)ccc1O	POLI inh inconclusive, POLH inh 32µM, Pol beta inh 20µM, Pol kappa inh inconclusive
CCOc1cc(N2CCOCC2)c(OCC)cc1NC(=O)COC(=O)c1cc(C)oc1C	none
COc1ccc(C(=O)COC(=O)CCN2C(=O)C3CC=CCC3C2=O)c(OC)c1 (stereo unspecified)	POLI inh 39.8µM, POLH inh inconclusive (no result: Pol beta inh)
CCCCSCCCNC(=O)c1cn(CC)c2ccc(S(=O)(=O)N(C)C3CCCCC3)cc2c1=O	POLH inh inconclusive
COc1ccc(-c2ccc(/C=C3/C(=N)N4C(C)=CSC4=NC3=O)o2)c([N+](=O)[O-])c1	POLI inh 18µM, POLH inh inconclusive, Pol beta inh inconclusive, Pol kappa inh inconclusive, FEN1 inhibitor inconclusive
O=C1OC(c2ccc(Cl)cc2)=N/C1=C\C=C\c1ccco1	POLI inh inconclusive, Pol beta inh 28µM, Pol kappa inh inconclusive
O=C1NC(=S)SC1=Cc1ccc2c(c1)OCO2	none (no result: Pol beta inh)
O=[N+]([O-])c1ccc(N=Nc2c(O)[nH]c3ccc(F)cc23)cc1	POLH inh inconclusive, Pol beta inh 50µM
Cc1ccc(S(=O)(=O)c2cnc(SC(C)C(=O)Nc3ccccc3)[nH]c2=O)cc1 (stereo unspecified)	POLI inh inconclusive
CCOc1cc(C(c2c(C)[nH]n(-c3ccccc3)c2=O)c2c(C)[nH]n(-c3ccccc3)c2=O)ccc1O	POLI inh 1.6µM, FEN1 inhibitor inconclusive
Cc1cc(-c2ccco2)c(C#N)c2nc3ccccc3n12	POLI inh inconclusive, POLH inh 10µM, Pol beta inh 8.91µM, Pol kappa inh inconclusive, FEN1 inhibitor inconclusive
CCc1nnc(N/N=C/c2ccc(N3CCC(C)CC3)c([N+](=O)[O-])c2)n1N	POLI inh 8.9µM
CNS(=O)(=O)c1cccc(C(=O)OCc2cc(=O)oc3c(C)c(O)ccc23)c1	POLI inh inconclusive, POLH inh inconclusive, Pol beta inh 10µM
COc1ccc(C(=O)NCCc2c[nH]c3ccccc23)cc1OC	none
O=c1c(S(=O)(=O)c2ccc(Cl)cc2)cn(Cc2ccc(F)cc2)c2ccc(F)cc12	POLI inh 79µM, Pol kappa inh inconclusive
O=C(C[N+]1(CCc2ccccc2)CCOCC1)c1ccccc1	none (no result: POLH inh, Pol beta inh, PGK inhibitor)
O=C(COC(=O)c1ccc([N+](=O)[O-])o1)Nc1ccc2c(c1)OC(F)(F)O2	none (no result: POLI inh, Pol beta inh, Pol kappa inh, FEN1 inhibitor)
Cc1cccc2c(N)c3c(nc12)CCCC3 (tested in a mixture with another compound)	FEN1 inhibitor inconclusive
O=C(NNC(=O)c1cccc(-n2cccc2)c1)c1ccc(F)cc1	POLI inh 50µM, POLH inh 14µM, Pol kappa inh inconclusive (no result: Pol beta inh)
C=CCc1cccc(/C=N/n2cnnc2)c1O	none
COc1ccc(N2C(=O)/C(=C\c3ccco3)N=C2SCC(=O)NC(C)C)cc1Cl	none
CCOC(=O)N1CCN(C(=O)CSCc2nc(-c3ccccc3F)oc2C)CC1	POLI inh 89.1µM
CC(/C=N/NC(=O)c1ccc(Br)cc1)=C\c1ccccc1	POLI inh inconclusive, Pol beta inh 22µM
COc1cccc(CNC(=O)CCc2c(C)c3cc4c(C)coc4c(C)c3oc2=O)c1	POLI inh inconclusive, POLH inh inconclusive, Pol beta inh 25.1µM
CC1=C(C(=O)O)N2C(=O)C(NC(=O)c3ccc(F)cc3)C2SC1 (stereo unspecified)	none (no result: Pol beta inh)
CCOc1c(O)ccc(/C=C2\SC(=S)NC2=O)c1[N+](=O)[O-]	POLI inh 13µM, POLH inh 25µM, Pol beta inh 20µM, Pol kappa inh inconclusive
CCc1ccc2[nH]c(=O)c(CN(Cc3ccccc3)Cc3nnnn3Cc3ccco3)cc2c1	POLI inh inconclusive
O=C(NCC(=O)N1CCCCCCC1)c1ccco1	none (no result: Pol beta inh)
Cc1nc2c(C(=O)NCCC(C)C)c[nH]n2c(=O)c1Cl	none
NC(=O)c1cc[n+](CC2=C(C(=O)O)N3C(=O)[C@@H](NC(=O)[C@H](c4ccccc4)S(=O)(=O)[O-])[C@@H]3SC2)cc1	Pol kappa inh 4.2µM (no result: POLI inh, POLH inh, Pol beta inh, PGK inhibitor, FEN1 inhibitor)
